Data published in PubChem BioAssay (Tox21).
Results filed as inconclusive are left out. Where a call stands in place of a potency, no number is given. Activity calls are given as the source filed them. Unless noted, calls come from the whole dose curve.

Columns and labels:
[1] = Nuclear factor erythroid 2-related factor 2/antioxidant responsive element (Nrf2/ARE) small molecule agonists: qHTS cell viability counter screen in human keratinocytes (AID 1919968; active = well fitted curve in the direction sought with a large enough effect in the repeat runs; an effect the other way counts as inactive or inconclusive; note: nearly all actives have a fitted effect of over 55% in size; note: potency is the fitted concentration of half-maximal effect)
Outline: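 Measured as CellTiter-Fluor fluorescence, this readout tracks cytotoxicity in the same wells as the ARE-luciferase screen. HaCaT reporter cells (1,500/well) received compounds after a 5 h pre-incubation and were exposed for 23 h.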

[2] = Nuclear factor erythroid 2-related factor 2/antioxidant responsive element (Nrf2/ARE) small molecule agonists: luciferase reporter gene qHTS assay in human keratinocytes (AID 1919969); note: nearly all actives have a fitted effect of over 35% in size
[3] = target: Gonadotropin-releasing hormone receptor (Homo sapiens) (UniProt P30968); assay: Human gonadotropin-releasing hormone receptor (GnRHR) small molecule agonists, calcium flux assay in GnRHR-HEK293 cells (AID 1920063); note: nearly all actives have a fitted effect of over 35% in size
Outline: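 Fluorescence kinetics (480 nm excitation, 540 nm emission; 3 min, 1 s steps) report calcium mobilisation in human GnRHR-HEK293 cells in agonist mode. Dye incubation: 1 h, 37 C.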

[4] = target: KiSS-1 receptor (Homo sapiens) (UniProt Q969F8); assay: Human kisspeptin (KISS1R) small molecule agonists, calcium flux assay in KISS1R-HEK293 cells (AID 1920064; active = well fitted curve in the direction sought with a large enough effect in the repeat runs; an effect the other way counts as inactive or inconclusive)
Outline: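 Measures KISS1R agonism through calcium-sensitive dye fluorescence in stably transfected HEK293 cells, read for 3 min after pin-tool compound delivery; 15-point titrations in triplicate.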

[5] = G protein-coupled receptor (GPCR) small molecule agonists, calcium flux assay: HEK293 wild type cell line counter screen (AID 1920065)
Outline: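 Readout: fluorescence at 480 nm excitation/540 nm emission, sampled at 1 s intervals for 3 min. Cells had been cultured 18 h, then dye-loaded 1 h at 37 C before compound or ATP addition.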

[6] = p53 small molecule agonists, cell-based qHTS assay with human liver microsomes (AID 1963577)
Outline: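 Fluorescence of the beta-lactamase reporter in p53RE-bla cells, detected with LiveBLAzer substrate (2 h, room temperature, dark), served as the read-out after 16 h compound exposure at 37 C with human liver microsomes and NADPH, each 0.5 mg/mL final.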

[7] = p53 small molecule agonists, cell-based qHTS assay with rat liver microsomes (AID 1963578)
Outline: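 Cells carrying a p53 response element–beta-lactamase reporter were plated and rested 5 h, then dosed with compound in DMSO plus rat liver microsomes and NADPH, each at 0.5 mg/mL final. After 16 h at 37 C, LiveBLAzer substrate was added for 2 h.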

[8] = p53 small molecule agonists, cell-based qHTS assay with human liver microsomes: qHTS cell viability counter screen (AID 1963579); note: nearly all actives have a fitted effect of over 45% in size
Outline: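 Cytotoxicity counter screen: p53RE-bla, 4,000 cells/well; 5 h settle, 37 C/5% CO2; cpd + HLM 0.5 mg/mL + NADPH 0.5 mg/mL (final); 16 h, 37 C; CellTiter-Glo, 30 min RT, luminescence.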

[9] = p53 small molecule agonists, cell-based qHTS assay with rat liver microsomes: qHTS cell viability counter screen (AID 1963580); note: nearly all actives have a fitted effect of over 45% in size
Outline: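 In HCT-116 cells carrying a p53 response element-bla reporter, compounds were metabolically activated in situ by rat liver microsomes with NADPH over 16 h. Cell ATP content then served as the cytotoxicity measure.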

[10] = p53 small molecule agonists, cell-based qHTS assay: qHTS cell viability counter screen (AID 1963581); note: nearly all actives have a fitted effect of over 45% in size
Outline: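 In the same plates used for the p53 bla reporter, HCT-116 cells given compounds for 16 h at 37 C received CellTiter-Glo; luminescence was recorded 30 min later at room temperature.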

[11] = p53 small molecule agonists, cell-based qHTS assay (AID 1963582; active = well fitted activation curve with a large enough effect in the signal ratio in the repeat runs, not every such curve was filed as active; the % refers to the signal ratio)
Outline: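 Compounds are pin-transferred in DMSO onto p53RE-bla cells and incubated 16 h at 37 C. The B/G FRET beta-lactamase substrate is then applied for 2 h at RT and fluorescence recorded.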

[12] = target: 5-hydroxytryptamine receptor 2A (Homo sapiens) (UniProt P28223); assay: 5-hydroxytryptamine receptor 2A (HTR2A) small molecule antagonists, cell-based qHTS assay (AID 1963586); note: nearly all actives have a fitted effect of over 45% in size
Outline: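 Antagonist-mode intracellular calcium assay: DOI (4 nM) added after 5 min compound pre-incubation at room temperature to dye-loaded HTR2A-CHO cells. Fluorescence followed for 3 min, sampled every second.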

[13] = target: 5-hydroxytryptamine receptor 2A (Homo sapiens) (UniProt P28223); assay: 5-hydroxytryptamine receptor 2A (HTR2A) small molecule agonists, cell-based qHTS assay (AID 1963587); note: nearly all actives have a fitted effect of over 30% in size
Outline: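 HTR2A-CHO cells, plated 18 h at 37 C/5% CO2, dye-loaded 1 h at 37 C; compounds in DMSO added by pin tool (agonist mode). Intracellular calcium flux read as kinetic fluorescence on FDSS over 2 min at 1 s intervals.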

[14] = target: Muscarinic acetylcholine receptor M1 (Homo sapiens) (UniProt P11229); assay: Cholinergic receptor muscarinic 1 (CHRM1) small molecule antagonists, cell-based qHTS assay (AID 1963588); note: nearly all actives have a fitted effect of over 40% in size; note: potency is the fitted concentration of half-maximal effect
Outline: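 CHRM1-CHO calcium-flux assay, antagonist mode. Cells were seeded 18 h, dye-loaded 1 h at 37 C and given compound for 5 min at RT, then acetylcholine was added at 50nM. FDSS fluorescence was read 3 min; 15 concentrations, three runs.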

[15] = target: Muscarinic acetylcholine receptor M1 (Homo sapiens) (UniProt P11229); assay: Cholinergic receptor muscarinic 1 (CHRM1) small molecule agonists, cell-based qHTS assay (AID 1963589); note: nearly all actives have a fitted effect of over 35% in size
Outline: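 Each compound was tested at 15 concentrations across three independent runs on dye-loaded CHO cells stably expressing human CHRM1, reading intracellular calcium fluorescence kinetically at 1 sec intervals.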

[16] = cAMP Responsive Elements (CRE) small molecule antagonists, cell-based qHTS assay (AID 1963591; active = well fitted inhibition curve with a large enough effect in the signal ratio in the repeat runs, not every such curve was filed as active; the % refers to the signal ratio)
Outline: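 Inhibition of NKH477-driven (0.25 uM final) CRE-beta-lactamase signal in HEK293T cells, 3 h compound exposure at 37 °C, detected by FRET substrate fluorescence.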

[17] = target: Beta-2 adrenergic receptor (Homo sapiens) (UniProt P07550); assay: Adrenergic beta2 receptor (ADRB2) small molecule antagonists, cell-based qHTS assay (AID 1963592); note: series mostly up to about 92 µM; nearly all actives have a fitted effect of over 50% in size
Outline: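 Cells (CHO, stable ADRB2 overexpression) incubated 18-20hr at 37C; compounds added from DMSO; agonist mix (1nM isoproterenol, 100uM IBMX, 25uM Ro-20-1724) added; 0.5hr RT; d2-cAMP and anti-cAMP-cryptate added; 1hr RT; 665/615 nm read.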

[18] = target: D(2) dopamine receptor (Homo sapiens) (UniProt P14416); assay: Dopamine D2 receptor (DRD2) small molecule agonists, cell-based qHTS assay (AID 1963594); note: nearly all actives have a fitted effect of over 35% in size
Outline: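 HEK293 cells stably expressing DRD2 were cultured 24 h at 37 C, then given Ro20-1724 (0.1 mM final) and compounds for 10 min at room temperature. NKH477 (200nM) was then added for 30 min. cAMP was read by HTRF.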

[19] = target: D(2) dopamine receptor (Homo sapiens) (UniProt P14416); assay: Dopamine D2 receptor (DRD2) small molecule antagonists, cell-based qHTS assay (AID 1963595; active = well fitted inhibition curve with a large enough effect in the signal ratio in the repeat runs, with a control signal flat; the % refers to the signal ratio; note: potency is the fitted concentration of half-maximal effect)
Outline: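 Antagonism was scored as restored cAMP in HEK293-DRD2 cells. These cells were stimulated with 200 nM NKH477 and 12 nM quinpirole for 30 min at room temperature, in the presence of 0.1 mM Ro20-1724.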

[20] = cAMP Responsive Elements (CRE) small molecule agonists, cell-based qHTS assay (AID 1963590)
Outline: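 Cell line: CRE-bla HEK 293T; medium DMEM/10% dialyzed FBS/0.1 mM NEAA/1 mM pyruvate/25 mM HEPES; 3 h compound exposure; beta-lactamase FRET readout after 2 h substrate loading at RT.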

Chain of Muscarinic acetylcholine receptor M1 (Homo sapiens) (P11229 whole entry, looked up): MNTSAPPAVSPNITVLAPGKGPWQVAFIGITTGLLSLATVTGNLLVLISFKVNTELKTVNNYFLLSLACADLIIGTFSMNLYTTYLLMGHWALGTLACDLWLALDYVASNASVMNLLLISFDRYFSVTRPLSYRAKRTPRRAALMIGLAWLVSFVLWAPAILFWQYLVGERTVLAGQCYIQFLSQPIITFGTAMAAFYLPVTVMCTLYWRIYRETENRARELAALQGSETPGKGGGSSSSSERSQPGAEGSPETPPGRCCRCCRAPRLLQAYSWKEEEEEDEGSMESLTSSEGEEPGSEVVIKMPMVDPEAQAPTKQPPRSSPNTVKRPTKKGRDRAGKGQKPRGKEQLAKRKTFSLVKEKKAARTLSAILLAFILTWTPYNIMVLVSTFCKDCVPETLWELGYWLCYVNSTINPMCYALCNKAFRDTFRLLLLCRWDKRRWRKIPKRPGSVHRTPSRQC
Chain of KiSS-1 receptor (Homo sapiens) (Q969F8 whole entry, looked up): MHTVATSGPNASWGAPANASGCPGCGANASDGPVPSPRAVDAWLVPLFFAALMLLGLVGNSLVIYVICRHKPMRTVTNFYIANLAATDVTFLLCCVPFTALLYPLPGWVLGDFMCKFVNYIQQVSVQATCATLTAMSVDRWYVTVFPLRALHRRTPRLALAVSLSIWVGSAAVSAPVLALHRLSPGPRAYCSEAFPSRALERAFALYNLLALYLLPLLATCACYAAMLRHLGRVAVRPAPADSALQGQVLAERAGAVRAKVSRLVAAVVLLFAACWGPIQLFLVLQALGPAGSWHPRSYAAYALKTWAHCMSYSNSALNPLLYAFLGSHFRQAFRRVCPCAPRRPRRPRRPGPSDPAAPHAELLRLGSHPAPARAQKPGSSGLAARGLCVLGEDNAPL
Chain of 5-hydroxytryptamine receptor 2A (Homo sapiens) (P28223 whole entry, looked up): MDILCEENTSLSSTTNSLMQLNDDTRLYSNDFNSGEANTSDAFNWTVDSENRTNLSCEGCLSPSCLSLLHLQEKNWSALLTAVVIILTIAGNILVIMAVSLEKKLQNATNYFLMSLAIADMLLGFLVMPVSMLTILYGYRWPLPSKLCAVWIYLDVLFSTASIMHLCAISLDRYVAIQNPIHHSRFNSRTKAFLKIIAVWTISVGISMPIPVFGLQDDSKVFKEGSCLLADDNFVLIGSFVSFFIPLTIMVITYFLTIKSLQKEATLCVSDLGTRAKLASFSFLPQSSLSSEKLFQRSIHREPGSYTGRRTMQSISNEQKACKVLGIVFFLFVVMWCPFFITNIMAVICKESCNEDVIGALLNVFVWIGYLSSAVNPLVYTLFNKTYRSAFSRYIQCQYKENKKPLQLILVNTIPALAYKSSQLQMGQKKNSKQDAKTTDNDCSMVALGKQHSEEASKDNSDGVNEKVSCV
Chain of Beta-2 adrenergic receptor (Homo sapiens) (P07550 whole entry, looked up): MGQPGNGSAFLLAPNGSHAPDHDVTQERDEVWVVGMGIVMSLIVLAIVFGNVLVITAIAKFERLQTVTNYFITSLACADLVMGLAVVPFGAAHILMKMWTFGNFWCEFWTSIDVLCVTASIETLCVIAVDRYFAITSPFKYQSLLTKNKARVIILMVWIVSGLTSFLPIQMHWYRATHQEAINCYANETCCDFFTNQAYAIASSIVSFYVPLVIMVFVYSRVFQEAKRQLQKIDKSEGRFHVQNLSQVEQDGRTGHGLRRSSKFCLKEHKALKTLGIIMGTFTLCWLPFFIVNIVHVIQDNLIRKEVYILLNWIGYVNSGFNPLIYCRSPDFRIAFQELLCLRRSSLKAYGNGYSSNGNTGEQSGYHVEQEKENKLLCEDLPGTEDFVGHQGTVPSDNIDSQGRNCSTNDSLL
Chain of D(2) dopamine receptor (Homo sapiens) (P14416 whole entry, looked up): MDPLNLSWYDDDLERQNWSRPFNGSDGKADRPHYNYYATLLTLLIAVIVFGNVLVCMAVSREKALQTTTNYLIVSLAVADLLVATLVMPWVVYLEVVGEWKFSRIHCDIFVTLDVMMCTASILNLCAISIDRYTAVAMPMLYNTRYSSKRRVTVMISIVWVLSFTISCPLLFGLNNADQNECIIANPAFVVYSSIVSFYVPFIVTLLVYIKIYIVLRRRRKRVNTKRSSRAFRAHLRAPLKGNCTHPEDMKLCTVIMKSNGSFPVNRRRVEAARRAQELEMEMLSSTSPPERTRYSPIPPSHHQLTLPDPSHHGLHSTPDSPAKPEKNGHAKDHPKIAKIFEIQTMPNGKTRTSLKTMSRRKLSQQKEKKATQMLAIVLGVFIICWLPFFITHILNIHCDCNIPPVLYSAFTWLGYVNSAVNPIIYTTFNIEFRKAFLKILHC
Chain of Gonadotropin-releasing hormone receptor (Homo sapiens) (P30968 whole entry, looked up): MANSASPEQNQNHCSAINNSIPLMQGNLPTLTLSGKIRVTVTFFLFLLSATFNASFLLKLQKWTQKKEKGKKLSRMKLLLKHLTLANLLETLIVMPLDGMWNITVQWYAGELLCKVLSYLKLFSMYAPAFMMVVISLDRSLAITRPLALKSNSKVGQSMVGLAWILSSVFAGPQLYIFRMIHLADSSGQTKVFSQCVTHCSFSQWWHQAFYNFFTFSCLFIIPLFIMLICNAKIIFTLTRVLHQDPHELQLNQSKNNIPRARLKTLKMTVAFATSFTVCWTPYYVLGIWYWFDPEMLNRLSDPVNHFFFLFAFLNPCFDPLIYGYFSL

SMILES	Potency [1]	Potency [2]	Potency [3]	outcome [4]	outcome [5]	Potency [6]	Potency [7]	Potency [8]	Potency [9]	Potency [10]	Potency [11]	Potency [12]	Potency [13]	Potency [14]	Potency [15]	Potency [16]	Potency [17]	Potency [18]	Potency [19]	Potency [20]
CCCCC1CCCCC(=O)O1 (stereo not given)	inactive	inactive	inactive	inactive	inactive	inactive	inactive	inactive	inactive	inactive	inactive	inactive	inactive	inactive	inactive	inactive	inactive	inactive	inactive	–
CO/N=C(\C(=O)N[C@@H]1C(=O)N2C(C(=O)O)=C(CSc3nc(=O)c(O)nn3C)CS[C@H]12)c1csc(N)n1	inactive	inactive	inactive	inactive	inactive	inactive	inactive	inactive	inactive	inactive	inactive	inactive	inactive	516 nM (active)	inactive	inactive	inactive	inactive	inactive	–
CC(=O)Nc1cc(S(=O)(=O)O)cc2cc(S(=O)(=O)O)c(N=Nc3ccccc3)c(O)c12	27300 nM (active)	inactive	inactive	inactive	inactive	inactive	inactive	inactive	inactive	inactive	inactive	inactive	inactive	inactive	inactive	–	–	inactive	–	inactive
O=[N+]([O-])c1ccc2[nH]ncc2c1	inactive	inactive	inactive	inactive	inactive	inactive	inactive	inactive	inactive	inactive	inactive	inactive	inactive	inactive	inactive	inactive	inactive	inactive	inactive	–
COC(=O)c1ccc(OC)cc1	inactive	inactive	inactive	inactive	inactive	inactive	inactive	inactive	inactive	inactive	inactive	inactive	inactive	inactive	inactive	inactive	inactive	inactive	inactive	–
C=CN1CCCCCC1=O	inactive	inactive	inactive	inactive	inactive	inactive	inactive	inactive	inactive	inactive	inactive	inactive	inactive	inactive	inactive	inactive	inactive	inactive	inactive	–
C=C(C)C(=O)OCC(C)(C)COC(=O)C(=C)C	inactive	inactive	inactive	inactive	inactive	inactive	inactive	inactive	inactive	inactive	inactive	inactive	inactive	inactive	inactive	–	inactive	–	inactive	inactive
CC(C)OC(=O)C(C(=O)OC(C)C)=C1SC=CS1	inactive	inactive	inactive	inactive	inactive	inactive	inactive	inactive	inactive	inactive	inactive	inactive	inactive	inactive	inactive	–	–	inactive	inactive	inactive
NCc1ccco1	inactive	inactive	inactive	inactive	inactive	inactive	inactive	inactive	inactive	inactive	inactive	inactive	inactive	inactive	inactive	inactive	inactive	–	inactive	–
Nc1ccc(NC(=O)c2ccc(N)cc2)cc1	inactive	inactive	inactive	inactive	inactive	inactive	inactive	inactive	inactive	inactive	inactive	inactive	inactive	inactive	inactive	–	–	inactive	inactive	inactive
Cc1nc2ccccn2c(=O)c1CCN1CCC(C(=O)c2ccc(F)cc2)CC1	inactive	inactive	inactive	inactive	inactive	inactive	inactive	inactive	inactive	inactive	inactive	inactive	inactive	inactive	inactive	–	–	inactive	531 nM (active)	inactive
CCCC(=O)OC(=O)CCC	inactive	inactive	inactive	inactive	inactive	inactive	inactive	inactive	inactive	inactive	inactive	inactive	inactive	inactive	inactive	inactive	inactive	inactive	inactive	–
O=C(CO)[C@@H](O)[C@H](O)[C@@H](O)CO	inactive	inactive	inactive	inactive	inactive	inactive	inactive	inactive	inactive	inactive	inactive	inactive	inactive	inactive	inactive	inactive	inactive	inactive	inactive	–
